{"source": "PubChem BioAssay AID588397", "about": "(National Center for Advancing Translational Sciences (NCATS), 2011)", "note": "The whole screen tested about 1,300 compounds, of which about 1,000 (77%) were called active. Inconclusive results (about 7%) are left out. The call rests on the fitted dose curve; in most records, active means well fitted inhibition curve with a large enough effect; inconclusive means small, poorly fitted or top-dose-only effect; inactive means no such curve, though single readings can be large or run the other way. So high a share suggests a set chosen from earlier hits. The list shows a part of the results. Potency means the concentration at half of the fitted maximal effect."}
{"test": "qHTS of small molecules that selectively kill Giardia lamblia: Hit Validation;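 further: viability measured as ATP content by luminescence so killing lowers signal; trophozoites exposed to compounds for 48 h anaerobically at 37 °C; nearly all actives have a fitted effect of over 65% in size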.", "settings": "Giardia lamblia trophozoite viability, dose-response; series mostly up to 38.3 µM", "method_in_brief": "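Luminescence from cellular ATP indicates surviving trophozoites (100 cells/well) following 48 hrs anaerobic compound treatment at 37 deg C; signal develops 15-30 min at room temperature.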"}
{"smiles": "O=C(Nc1nc2c(Cl)cccc2s1)c1ccc([N+](=O)[O-])o1", "Potency": "1.45 µM (active)"}
{"smiles": "Cc1ccccc1-c1nc2c(=O)n(C)c(=O)nc-2n(C)n1", "Potency": "0.115 µM (active)"}
{"smiles": "O=C(c1ccc([N+](=O)[O-])o1)N1CCCCCC1", "Potency": "3.65 µM (active)"}
{"smiles": "COc1ccc(-c2nc3ccccc3n2OCC(=O)O)cc1", "Potency": "5.79 µM (active)"}
{"smiles": "Cc1c(NC(=O)c2cc(-c3ccc(Cl)c(Cl)c3)on2)c(=O)n(-c2ccccc2)n1C", "Potency": "inactive"}
{"smiles": "COc1cccc(NC(=O)COc2cccnc2[N+](=O)[O-])c1", "Potency": "4.6 µM (active)"}
{"smiles": "O=c1[nH]cnc2ccc([N+](=O)[O-])cc12", "Potency": "1.63 µM (active)"}
{"smiles": "O=C(Nc1ccccc1N1CCOCC1)c1ccc([N+](=O)[O-])o1", "Potency": "1.3 µM (active)"}
{"smiles": "O=[N+]([O-])c1ccc(N=NN(CCO)CCO)cc1", "Potency": "3.26 µM (active)"}
{"smiles": "Cc1ncc([N+](=O)[O-])n1CCOC(=O)c1ccc(Cl)cc1Cl", "Potency": "0.818 µM (active)"}
{"smiles": "COCc1nnc(NC(=O)c2ccc(Cl)cc2[N+](=O)[O-])s1", "Potency": "2.59 µM (active)"}
{"smiles": "CC(=O)c1c(C)n([O-])c2cc(F)c(F)cc2[n+]1=O", "Potency": "4.1 µM (active)"}
{"smiles": "O=C(Nc1csc([N+](=O)[O-])c1)Nc1ccccc1Cl", "Potency": "1.63 µM (active)"}
{"smiles": "O=C1C[C@@H](c2ccc(O[C@@H]3O[C@H](CO)[C@@H](O)[C@H](O)[C@H]3O)cc2)Oc2cc(O)ccc21", "Potency": "inactive"}
{"smiles": "CN(C)CCCn1cnc2c(c1=N)C(c1ccccc1)c1ccc3ccccc3c1O2", "note": "(configuration not stated)", "Potency": "20.5 µM (active)"}
{"smiles": "COc1ccc(OC)c2c(C)c(C)[nH]c12", "Potency": "inactive"}
{"smiles": "CCN(CC)CCCC(C)Nc1c2ccc(Cl)cc2nc2ccc(OC)cc12", "note": "(configuration not stated)", "Potency": "0.13 µM (active)"}
{"smiles": "CC(=O)Nc1ccc(S(=O)(=O)NCCC(=O)N2CCN(c3ccccc3Cl)CC2)cc1", "Potency": "inactive"}
{"smiles": "O=[N+]([O-])c1ccc(/C=N/Nc2nc(N3CCCCC3)nc(N3CCCCC3)n2)o1", "Potency": "1.16 µM (active)"}
{"smiles": "CCn1cc(-c2cc(C(=O)O)c3ccccc3n2)cn1", "Potency": "5.16 µM (active)"}
{"smiles": "Cc1cc(C)cc(NC(=O)c2ccc([N+](=O)[O-])o2)c1", "Potency": "1.03 µM (active)"}
{"smiles": "COc1ccc(C2=NCCn3c2c2ccc(C(F)(F)F)cc2[n+]3[O-])cc1", "Potency": "0.0729 µM (active)"}
{"smiles": "O=C(CSc1ccsc1[N+](=O)[O-])NCCc1ccccc1", "Potency": "0.818 µM (active)"}
{"smiles": "COc1cc(N=c2c([N+](=O)[O-])nn(-c3ccc4c(c3)OCCO4)n2O)cc(OC)c1", "Potency": "5.16 µM (active)"}
{"smiles": "Cc1cccc(C)c1OCC(=O)N(Cc1cccs1)C1CCS(=O)(=O)C1", "note": "(configuration not stated)", "Potency": "inactive"}
{"smiles": "COc1ccc2nc3cc(Cl)ccc3c(Nc3ccc(O)c(CN4CCN(C)CC4)c3)c2c1", "Potency": "10.3 µM (active)"}
{"smiles": "Cn1cccc1C1CCCN1CC(=O)Nc1ccc(F)c(F)c1F", "note": "(configuration not stated)", "Potency": "inactive"}
